Screening data (PubChem)
RBX1-CUL1 inh: inhibitors of human ROC1-CUL1 ubiquitin ligase activity | 140,000 tested, 0.6% active | P62877+Q13616 | in vitro K48 di-Ub FRET, acceptor:donor ratio, 45 min | inhibition, % at 10 µM; in the data active = inhibition above about 25%
Active calls of the source: *. Shown is part of a subset that was picked to be rich in hits.

SMILES	RBX1-CUL1 inh
N#CC1C(c2ccccc2)N(c2ccccc2)C2c3ccccc3C=CN12 (stereo not given)	3.1
Clc1nn2nnnc2c2ccccc12	29.7*
CC1=NN(c2ccc(F)cc2)C(=O)C1=Cc1c(O)n(-c2ccccc2)c(=S)n(-c2ccccc2)c1=O	0.1
COC(=O)C1C(C)=NC2=C(C(=O)CC(C)(C)C2)C1c1ccc(C(C)(C)C)cc1 (stereo not given)	-0.3
OC(C#CC12CC3CC(CC(C3)C1)C2)c1ccccn1 (stereo not given)	12.4
COc1cc2nc(C3CCCCC3)nc(N3CCN(c4ccccc4F)CC3)c2cc1OC	7.5
CC(C)(C)c1ccc(C(C)(C)C(C)(C)c2cccc(C(C)(C)C)c2)cc1	1.5
COc1ccc(/C=C2/N=C(c3ccc(NC(=O)c4cncc(Br)c4)cc3)OC2=O)cc1	7.7
COc1cc(/C=C2\C(=O)NN(c3ccccc3)C2=O)cc(Br)c1OCCCOc1ccc(C)cc1	11.0
O=C(Nc1ccc(S(=O)(=O)Nc2ccc(Cl)cc2)cc1)c1ccccc1OC(F)F	2.1
C=CCn1c(SCC(=O)NCCc2ccccc2)nc2sc3c(c2c1=O)CCC3	-2.9
CCOCCCNC(=O)c1cc(NS(=O)(=O)N(C)C)cc2nc(CC(C)C)n(C)c12	6.0
CCN(CC)c1ccc(/C=C2\C(=O)NC(=S)N(c3ccc(Br)cc3)C2=O)cc1	28.1*
Cc1cc(C(F)(F)F)n2nc(N)c(N=Nc3cccc(C(F)(F)F)c3)c2n1	11.0
c1ccc(-c2nncnc2N2CCCCC2)cc1	-2.4
CCC(C)NC(=O)c1c2nc3ccccc3nc2n2c1[nH]c(=O)c1ccccc12 (stereo not given)	53.0*
O=C(NCCC1=CCCCC1)c1ccco1	3.8
COc1ccc(CNS(C)(=O)=O)cc1	-4.0
O=C1N(CC2CCC2)CCCC1(O)CNCc1ccc(Cl)s1 (stereo not given)	-5.4
CC1=NC(=S)NC(c2ccccc2)C1C(=O)Nc1cccc(C)c1C (stereo not given)	0.9
COC(=O)c1ccc(C(=O)OC)c(NC(=O)CN(C)C)c1	50.8*
O=C(/C=C/c1cccnc1)c1ccc(F)cc1	49.1*
Cc1ccc2occ(/C=N\NC(=O)COc3ccccc3-c3ccnn3-c3ccccc3)c(=O)c2c1	2.9
Cc1ccc(Nc2nc(Nc3ccc(C)c(C)c3)nc(N3CCOCC3)n2)cc1C	-4.2
CCN(CC)CCN=C(N)C(C#N)CC1=Nc2ccccc2C1=O (stereo not given)	0.3
SMILES	RBX1-CUL1 inh
COc1ccc(C2N(c3ccc(OC)cc3)C(=O)C2(F)F)cc1 (stereo not given)	-5.7
CCOC(=O)c1nnsc1Nc1ccccc1	5.5
O=C(NNC(=O)c1cc2cc(Br)ccc2oc1=O)c1ccc(O)cc1O	43.9*
CCCCC(=O)Nc1cccc(Cl)c1N1CCN(C(=O)C(C)C)CC1	-2.6
COC(=O)c1ccc(C(=O)OC)c(NC(=O)Cc2ccc(Br)cc2)c1	4.2
Cc1nc(SCC(=O)Nc2ccc3ccccc3c2)c2c3c(sc2n1)CCCC3	-0.2
CC1C(=NC(=O)CSc2nnc(-c3ccccc3)n2-c2ccccc2)C(=O)N(c2ccccc2)N1C (stereo not given)	-2.7
Cc1onc(-c2ccccc2Cl)c1C(=O)n1cc(Br)cn1	-9.5
O=C(O)c1ccc(-c2ccc(-c3nc4sc5c(c4c(=O)[nH]3)CCCCC5)o2)cc1	4.7
Cc1nonc1CC(=O)N1CCCC(CCC(=O)N2CCN(c3ccccn3)CC2)C1 (stereo not given)	10.4
CCOc1cccc(CNC(C)(C)CO)c1OCc1ccc(Cl)cc1Cl	-0.5
CC1=C(C#N)C(=O)N(CCc2ccccc2)C(=O)/C1=C/c1ccc(-c2ccc(S(N)(=O)=O)cc2)o1	26.5*
COc1ccc(NC(=O)C2C(C)=Nc3nc(CCCO)nn3C2c2ccc(Cl)cc2)cc1 (stereo not given)	-5.8
COc1ccccc1CNc1c(F)c(F)c2nc3snc(C)c3cc2c1F	86.9*
O=C(NCCC1=CCCCC1)c1cc(-c2ccco2)nc2ccccc12	41.7*
CSCC(=O)NC1CC(=O)N(C2Cc3ccccc3C2)C1 (stereo not given)	-0.4
Nc1cccc2c1C(=O)N(c1cccc(F)c1)C2=O	-1.4
COc1cccc(/C=C/C(=O)C2C=C(Br)C=C(Br)C(=O)C2=O)c1 (stereo not given)	-3.3
CCOC(=O)c1ccccc1NC(=O)/C=C/c1ccc(Br)cc1	-3.6
Cc1[nH][nH]c(=O)c1C(c1c(C)[nH][nH]c1=O)c1cn(C)c2ccccc12	26.4*
CC(C)CCOc1cccc(NC(=O)c2ccco2)c1	1.6
COC(=O)c1c(C)sc(-c2c(-c3ccc(OC)c(F)c3)[nH]c3c2c(=O)n(C)c(=O)n3C)c1O	3.2
CCN(CC)c1ccc(NS(C)(=O)=O)cc1	6.0
CCOc1cccc(CNc2ccc(O)cc2)c1OCc1ccc(Cl)cc1Cl	53.4*
CC(=O)C(C(C)=O)c1c(Br)c(O)c(O)c2c(C(=O)c3ccccc3)coc12	8.5
COC(=O)[C@@H]1C(c2ccccc2)N=C(c2ccccc2)[C@H]1C (stereo not given in full)	3.4
